Compound activity deposited in PubChem by National Center for Advancing Translational Sciences (NCATS).
Most compounds without a hit are left out; they make up all but 21% or so of the library.
VP16 counter: inhibits Gal4-VP16 luciferase reporter, ROR gamma counter-screen; Drosophila S2 Gal4-VP16 UAS-luciferase, luminescence, 20 h; actives 3.5% (n = 310,000); Potency, µM (series often up to 53.6 µM), inactives show at the top dose activity, negative = inhibition, usual class: inhibitors;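 further: Gal4-VP16 expression switched on by copper sulfate through the metallothionein promoter; potency means the concentration at half of the fitted maximal effect; nearly all actives have a fitted effect of over 50% in size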
IL-1B inflam inh: blocks inflammasome-driven IL-1 beta release. THP-1 LPS/ATP IL-1B secretion, AlphaLISA, 16 h; active compounds read low. activity change, % at 57.5 µM. actives 4.7% (n = 360,000). AID 743279; in the data active means activity change below about -50%; inconclusive means mostly about -30% to -49%
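Secreted IL-1B measured by AlphaLISA bead assay after 16 h compound exposure of THP-1 cells; compounds (final up to 57.5 uM) added 1 h before LPS (250 ng/mL) and ATP (1.25 mM) stimulation; lower signal means less secretion.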
DT40 TDP1 CPT: growth inhibition of DT40 Tdp1-/-;hTDP1 cells with camptothecin (screen for TDP1 inhibitors). chicken DT40 Tdp1-/-;hTDP1 cells + 20 nM CPT, ATP luminescence, 48 h. Potency, µM (highest dose often 46.2 µM), inactives show at the top dose activity change, negative = growth inhibition, usual class: inhibitors. actives 12% (n = 420,000). AID 686979; further: potency means the concentration at half of the fitted maximal effect; nearly all actives have a fitted effect of over 55% in size
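Chicken DT40 Tdp1-/- cells stably complemented with human TDP1 were seeded at 400 cells/well in medium containing 20 nM camptothecin, exposed to pin-transferred compounds, and grown at 37 °C for at least 48 hr. Viability was read as ATP luminescence.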
ELG1 repair inh: ELG1-dependent DNA repair inhibition. HEK293T ELG1-luciferase reporter, luminescence, 16 h; DNA damage induced by 5-fluorouridine. actives 2.3% (n = 330,000). AID 504467. Potency, µM (series often up to 46.1 µM), for the others: top-dose activity change, negative = inhibition, hits mostly inhibitors; further: potency means the concentration at half of the fitted maximal effect; nearly all actives have a fitted effect of over 55% in size
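Overnight (16 hr) co-exposure of 2,000 cells/well to 5-fluorouridine and compound at 37 °C preceded detection. Luciferase was quantified via ONE-Glo luminescence; loss of signal denotes inhibition.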
RORg inh: blocks mouse ROR gamma transcriptional activity. Potency, µM (doses to about 53.6 µM), inactives show at the highest dose activity change, negative = inhibition, usual class: inhibitors. Drosophila S2 Gal4-RORgamma UAS-luciferase reporter, 20 h. actives 5.4% (n = 310,000); further: potency means the concentration at half of the fitted maximal effect; nearly all actives have a fitted effect of over 60% in size
Target sequence (P51450 whole entry, looked up, the tested form may be a part): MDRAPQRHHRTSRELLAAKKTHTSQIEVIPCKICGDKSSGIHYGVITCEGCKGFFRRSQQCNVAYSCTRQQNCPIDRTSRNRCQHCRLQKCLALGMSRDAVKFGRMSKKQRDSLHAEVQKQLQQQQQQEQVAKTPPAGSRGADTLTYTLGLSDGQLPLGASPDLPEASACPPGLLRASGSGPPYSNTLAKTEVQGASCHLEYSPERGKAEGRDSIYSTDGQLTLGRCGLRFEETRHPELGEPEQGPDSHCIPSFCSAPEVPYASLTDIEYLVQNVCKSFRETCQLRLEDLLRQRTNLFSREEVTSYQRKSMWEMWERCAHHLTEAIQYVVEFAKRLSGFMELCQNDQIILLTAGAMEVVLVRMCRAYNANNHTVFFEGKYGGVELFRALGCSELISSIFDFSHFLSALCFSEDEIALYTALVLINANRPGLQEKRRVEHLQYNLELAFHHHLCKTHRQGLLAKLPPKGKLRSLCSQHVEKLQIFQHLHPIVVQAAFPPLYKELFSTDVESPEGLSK
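ROR gamma transcriptional activity was tracked as Gal4-UAS luciferase output in stably transfected Drosophila Schneider cells, with compound added 1 hr before 700 uM copper sulfate induction and a 20 hr ambient-temperature incubation.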
DT40 TDP1 no CPT: qHTS for Inhibitors of human tyrosyl-DNA phosphodiesterase 1 (TDP1): qHTS in cells in absence of CPT; DT40 Tdp1-/- hTDP1 cells, no CPT, ATP luminescence, 48 h; Potency, µM (titrated, usually from 46.2 µM), for the others: top-dose activity change, negative = growth inhibition, actives largely listed as inhibitors; actives 15% (n = 420,000); AID 686978, 2013; further: potency means the concentration at half of the fitted maximal effect; nearly all actives have a fitted effect of over 55% in size
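Seeded 400 DT40-hTDP1 cells/well (vehicle DMSO, no 20 nM CPT); pinned compounds; ≥48 hr at 37 °C; CellTiter-Glo luminescence as viability measure.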
* = called active by the depositor; ? = inconclusive; / = not tested or not shown; [ ] = another dose, or the depositor's remark. Unless noted, the call rests on the fitted dose curve; in most records, active means well fitted curve in the direction sought with a large enough effect; inconclusive means small, poorly fitted or top-dose-only effect, or another doubt; inactive means no such curve, though single readings can be large; an effect the other way counts as inactive or inconclusive. On the % scale 0 is the no-effect control and ±100 the full control effect.

SMILES	VP16 counter	IL-1B inflam inh	DT40 TDP1 CPT	ELG1 repair inh	RORg inh	DT40 TDP1 no CPT
CN1CCN(Cc2ccc(OCc3ccccc3)cc2)CC1	-11%	-13	-24%	?	-3%	-9%
Cc1cccnc1NC(=O)c1ccc(Cl)c(S(=O)(=O)N2CCCCCC2)c1	?	0	-14%	?	4µM*	?
O=C1CSC(=S)N1N=Cc1ccc(Cl)cc1Cl	/	10	?	/	/	21µM*
Cc1cccc(C(=O)NC(=O)Nc2ccc(-c3cc(C(F)(F)F)nn3-c3ccccc3)cc2)c1	/	/	-15%	/	/	?
NC[C@@H]1O[C@H](O[C@H]2[C@H](O)[C@H](O[C@@H]3O[C@H](CO)[C@@H](O)[C@H](N)[C@@H]3O)[C@@H](N)C[C@H]2N)[C@@H](O)[C@H](O)[C@@H]1O	-6%[17 µM]	/	/	/	23%[2.98 µM]	/
C=CC[C@H](c1ccc(F)cc1)N(CC(C)C)S(=O)(=O)C=C	/	/	?	/	/	11µM*
Cc1ccc(C2CC2c2n[nH]c(=S)n2-c2ccc(Cl)cc2)cc1 (stereo not drawn)	10µM*	22	?	-1%	2.8µM*	?
CCN1/C(=C\C=C2\C(=O)N(C)C(=S)N2C)Sc2ccccc21	?	20	-5%	?	?	?
COc1ccc(N(CC(=O)Nc2cccc(N(C)S(C)(=O)=O)c2)S(=O)(=O)c2ccc(F)cc2)cc1	-2%	-18	16µM*	13µM*	14%	?
CC(C)(C)C1=CC(=O)C(=O)C(C(C)(C)C)=C1	13µM*	-65*	0.65µM*	?	10µM*	1.3µM*
O=C(NCc1cccc(F)c1)C1CCCN(C(=O)N2CCOc3ccccc32)C1 (stereo not drawn)	/	/	2%	/	/	0%
COC(=O)CCCC1=CC2=C(c3ccccc3)C(=O)C(C)(OC(=O)C3CCCC3)C(=O)C2=CN1CC1CC1 (stereo not drawn)	-8%	15	-11%	?	30%	-10%
NC(c1csc(Nc2cc(NCc3ccco3)ncn2)n1)c1ccccc1Cl (stereo not drawn)	/	-79*	21µM*	/	/	15µM*
COc1ccc(OC(C)C(=O)Nc2ccc([N+](=O)[O-])cc2)cc1 (stereo not drawn)	0%	0	?	?	?	21µM*
O=C(NCCc1ccc(OC(F)F)cc1)C1CC(=O)N(c2ccc3c(c2)OCCO3)C1 (stereo not drawn)	/	24	-16%	-10%	/	-3%
CC1Cc2cc(/C(O)=C3/C(=O)C(=O)N(CCCn4ccnc4)C3c3ccc(F)cc3)ccc2O1 (stereo not drawn)	-6%	-5	-10%	?	10%	23%
Cc1ccc(OCc2cccc(S(=O)(=O)N(C)C)c2)c([N+](=O)[O-])n1	-7%	2	-28%	-21%	15%	-29%
Cc1cc(C)cc(C(=O)NCCc2sc(-c3ccc(F)cc3)nc2C)c1	/	/	13µM*	/	/	21µM*
Cc1cccc(NC(=O)Cn2cc(C=O)c3ccccc32)c1	-11%	63	?	-6%	?	?
O=C1CCCN1C1CCN(Cc2ccccc2)S(=O)(=O)N1 (stereo not drawn)	/	1	-9%	/	/	-16%
CC(=O)Nc1ccc(C(=O)N2CCCCC2c2cc(C(=O)NC(C)C)no2)cc1 (stereo not drawn)	/	9	-1%	/	/	5%
